Experimental data reported in PubChem BioAssay AID1159580 (chemical genetic matrix, 2015).
The campaign covered roughly 5,500 compounds. About 2,000 (36%) were called active. About 18% were inconclusive and are not listed. Cut-off read from the data, not from the text of the source: active = normalized growth mostly below about 0.91 (no sharp cut-off); inconclusive = no clear call, values can overlap the other calls; inactive = mostly above about 0.92. The list shows a part of the results.

Assay: chemical genetic growth profiling, strain panel (AID 1159580);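 note: tested at 20 µM; growth read once vehicle control cultures reached saturation at 30 °C; 1 = growth at the plate median or of vehicle wells; lower values mean less growth of the strain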
Conditions: growth OD

Measured: normalized growth

CC(C)CC1C(=O)N2CCC[C@H]2C2(O)O[C@](NC(=O)C3C=C4c5cccc6[nH]c(Br)c(c56)C[C@H]4N(C)C3)(C(C)C)C(=O)N12 (stereo partly specified)
inactive: S. cerevisiae deletion strains, locus YKL009W, strain mrt4, stronger effect = lower value 0.983 | S. cerevisiae deletion strains, locus YKL068W, stronger effect = lower value 0.97 | S. cerevisiae deletion strains, locus YKL085W, strain MDH1 (second series), stronger effect = lower value 0.963 | S. cerevisiae deletion strains, locus YKL085W, strain MDH1, stronger effect = lower value 0.963 | S. cerevisiae deletion strains, locus YKL160W, strain elf1, stronger effect = lower value 0.993 | S. cerevisiae deletion strains, locus YKL190W, strain CNB1, stronger effect = lower value 0.979 | S. cerevisiae deletion strains, locus YKR001C, strain vps1, stronger effect = lower value 0.989 | S. cerevisiae deletion strains, locus YKR026C, strain gcn3, stronger effect = lower value 0.998 | S. cerevisiae deletion strains, locus YKR091W, strain srl3, stronger effect = lower value 0.979 | S. cerevisiae deletion strains, locus YLL001W, strain dnm1, stronger effect = lower value 0.988 | S. cerevisiae deletion strains, locus YLL026W, stronger effect = lower value 0.977 | S. cerevisiae deletion strains, locus YLL041C, strain sdh2, stronger effect = lower value 0.982 | S. cerevisiae deletion strains, locus YLR027C, strain aat2, stronger effect = lower value 0.977 | S. cerevisiae deletion strains, locus YLR039C, strain RIC1, stronger effect = lower value 0.905 | S. cerevisiae deletion strains, locus YLR058C, strain SHM2, stronger effect = lower value 0.988 | S. cerevisiae deletion strains, locus YLR102C, strain apc9, stronger effect = lower value 0.973 | S. cerevisiae deletion strains, locus YLR113W, strain HOG1, stronger effect = lower value 0.945 | S. cerevisiae deletion strains, locus YLR221C, strain rsa3, stronger effect = lower value 0.983 | S. cerevisiae deletion strains, locus YLR258W, strain gsy2, stronger effect = lower value 0.997 | S. cerevisiae deletion strains, locus YLR262C, strain YPT6 (second series), stronger effect = lower value 0.944 | S. cerevisiae deletion strains, locus YLR262C, strain YPT6, stronger effect = lower value 0.951 | S. cerevisiae deletion strains, locus YLR268W, strain sec22, stronger effect = lower value 0.98 | S. cerevisiae deletion strains, locus YLR320W, strain mms22, stronger effect = lower value 0.982 | S. cerevisiae deletion strains, locus YLR330W, strain CHS5, stronger effect = lower value 0.975 | S. cerevisiae deletion strains, locus YLR342W, strain FKS1 (second series), stronger effect = lower value 0.995 | S. cerevisiae deletion strains, locus YLR342W, strain FKS1, stronger effect = lower value 0.983 | S. cerevisiae deletion strains, locus YLR357W, strain rsc2, stronger effect = lower value 0.933 | S. cerevisiae deletion strains, locus YLR370C, strain arc18, stronger effect = lower value 0.966 | S. cerevisiae deletion strains, locus YLR371W, strain rom2, stronger effect = lower value 0.977 | S. cerevisiae deletion strains, locus YLR384C, strain iki3, stronger effect = lower value 0.987 | S. cerevisiae deletion strains, locus YLR418C, strain cdc73, stronger effect = lower value 0.978 | S. cerevisiae deletion strains, locus YML016C, strain PPZ1, stronger effect = lower value 0.983 | S. cerevisiae deletion strains, locus YML032C, strain rad52, stronger effect = lower value 0.982 | S. cerevisiae deletion strains, locus YML120C, strain ndi1, stronger effect = lower value 0.992 | S. cerevisiae deletion strains, locus YML124C, strain tub3, stronger effect = lower value 0.973 | S. cerevisiae deletion strains, locus YMR058W, strain fet3, stronger effect = lower value 0.973 | S. cerevisiae deletion strains, locus YMR078C, strain ctf18, stronger effect = lower value 0.98 | S. cerevisiae deletion strains, locus YMR125W, strain sto1, stronger effect = lower value 0.99 | S. cerevisiae deletion strains, locus YMR129W, stronger effect = lower value 0.977 | S. cerevisiae deletion strains, locus YMR205C, strain PFK2, stronger effect = lower value 0.97 | S. cerevisiae deletion strains, locus YMR223W, strain ubp8, stronger effect = lower value 0.986 | S. cerevisiae deletion strains, locus YMR231W, strain pep5, stronger effect = lower value 0.99 | S. cerevisiae deletion strains, locus YMR263W, strain SAP30, stronger effect = lower value 0.981 | S. cerevisiae deletion strains, locus YMR307W, strain GAS1, stronger effect = lower value 1.07 | S. cerevisiae deletion strains, locus YNL067W, strain RPL9B, stronger effect = lower value 0.988 | S. cerevisiae deletion strains, locus YNL071W, strain lat1, stronger effect = lower value 0.993 | S. cerevisiae deletion strains, locus YNL128W, strain TEP1, stronger effect = lower value 0.97 | S. cerevisiae deletion strains, locus YNL153C, strain GIM3, stronger effect = lower value 0.986 | S. cerevisiae deletion strains, locus YNL183C, strain NPR1, stronger effect = lower value 0.938 | S. cerevisiae deletion strains, locus YNL209W, strain ssb2, stronger effect = lower value 0.989 | S. cerevisiae deletion strains, locus YNL233W, strain BNI4, stronger effect = lower value 0.986 | S. cerevisiae deletion strains, locus YNL248C, strain rpa49, stronger effect = lower value 0.993 | S. cerevisiae deletion strains, locus YNL250W, strain rad50, stronger effect = lower value 0.952 | S. cerevisiae deletion strains, locus YNL271C, strain bni1, stronger effect = lower value 0.976 | S. cerevisiae deletion strains, locus YNL298W, strain CLA4, stronger effect = lower value 0.986 | S. cerevisiae deletion strains, locus YNL307C, strain MCK1, stronger effect = lower value 0.981 | S. cerevisiae deletion strains, locus YNL322C, strain KRE1 (second series), stronger effect = lower value 0.992 | S. cerevisiae deletion strains, locus YNL322C, strain KRE1, stronger effect = lower value 0.978 | S. cerevisiae deletion strains, locus YNR049C, strain mso1, stronger effect = lower value 0.971 | S. cerevisiae deletion strains, locus YNR052C, strain pop2, stronger effect = lower value 1 | S. cerevisiae deletion strains, locus YOL006C, strain TOP1, stronger effect = lower value 1.02 | S. cerevisiae deletion strains, locus YOL012C, strain htz1 0.94 | S. cerevisiae deletion strains, locus YOL147C, strain pex11, stronger effect = lower value 0.969 | S. cerevisiae deletion strains, locus YOR001W, strain rrp6, stronger effect = lower value 0.997 | S. cerevisiae deletion strains, locus YOR061W, strain CKA2, stronger effect = lower value 0.98 | S. cerevisiae deletion strains, locus YOR069W, strain VPS5, stronger effect = lower value 0.983 | S. cerevisiae deletion strains, locus YOR070C, strain gyp1, stronger effect = lower value 0.985 | S. cerevisiae deletion strains, locus YOR080W, strain dia2, stronger effect = lower value 0.974 | S. cerevisiae deletion strains, locus YOR083W, strain WHI5, stronger effect = lower value 0.995 | S. cerevisiae deletion strains, locus YOR106W, strain vam3, stronger effect = lower value 1.07 | S. cerevisiae deletion strains, locus YOR136W, strain idh2, stronger effect = lower value 0.987 | S. cerevisiae deletion strains, locus YOR144C, strain elg1, stronger effect = lower value 0.979 | S. cerevisiae deletion strains, locus YOR184W, strain ser1, stronger effect = lower value 0.995 | S. cerevisiae deletion strains, locus YOR231W, strain MKK1, stronger effect = lower value 0.981 | S. cerevisiae deletion strains, locus YOR265W, strain rbl2, stronger effect = lower value 0.971 | S. cerevisiae deletion strains, locus YOR270C, strain vph1, stronger effect = lower value 1.07 | S. cerevisiae deletion strains, locus YOR290C, strain snf2, stronger effect = lower value 0.977 | S. cerevisiae deletion strains, locus YOR316C, strain cot1, stronger effect = lower value 0.976 | S. cerevisiae deletion strains, locus YPL051W, strain arl3, stronger effect = lower value 0.985 | S. cerevisiae deletion strains, locus YPL055C, strain LGE1, stronger effect = lower value 1 | S. cerevisiae deletion strains, locus YPL078C, strain atp4, stronger effect = lower value 0.984 | S. cerevisiae deletion strains, locus YPL106C, strain sse1, stronger effect = lower value 0.941 | S. cerevisiae deletion strains, locus YPL240C, strain hsp82, stronger effect = lower value 0.99 | S. cerevisiae deletion strains, locus YPL241C, strain CIN2, stronger effect = lower value 0.988 | S. cerevisiae deletion strains, locus YPL256C, strain CLN2, stronger effect = lower value 0.99 | S. cerevisiae deletion strains, locus YPR119W, strain clb2, stronger effect = lower value 0.988 | S. cerevisiae deletion strains, locus YPR141C, strain kar3, stronger effect = lower value 0.938 | S. cerevisiae deletion strains, locus YPR163C, strain tif3, stronger effect = lower value 0.975 | S. cerevisiae deletion strains, locus YPR167C, strain met16, stronger effect = lower value 0.97 | S. cerevisiae deletion strains, strain wtn01, stronger effect = lower value 0.975 | S. cerevisiae strains, strain wild type, stronger effect = lower value 0.983
